Consider 7 molecules from PubChem BioAssay (EPA / NIEHS).

Calls of active or inactive are those of the source. The calls were made as follows: active = hit-call score of the fitted dose curve at least 0.9, where 1 is the maximum; inactive = score below 0.9.

What all share (conditions): mRNA level, 48 h; actives raise or lower the signal
Read-out in experiment [1]: Paternally Expressed 10 (PEG10), PEG10 (gene 23089)
Put plainly: LTEA_HepaRG_PEG10: Life Technologies and Expression Analysis (LTEA) Assay for Paternally Expressed 10 (PEG10) using HepaRG (AID 2283520). Put shortly: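 Differentiated HepaRG cells exposed 48 h in serum-free induction medium to eight half-log concentrations topping at 100 uM, 0.5% DMSO, in duplicate. PEG10 mRNA quantified by TaqMan qRT-PCR, normalized to ACTB, GAPDH and POLR2A; bidirectional fit versus DMSO.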

Read-out in experiment [2]: Protein phosphatase 2A (PPP2R4), PTPA (gene 5524)
As to the kind of experiment: LTEA_HepaRG_PPP2R4: Life Technologies and Expression Analysis (LTEA) Assay for Protein phosphatase 2A (PPP2R4) using HepaRG (AID 2283522). In a few lines: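 Differentiated human HepaRG cells in serum-free induction medium were exposed 48 h to 8 concentrations (top 100 µM, half-log steps, duplicate) in 0.5% DMSO. PPP2R4 mRNA was measured by TaqMan qRT-PCR, normalised to ACTB, GAPDH and POLR2A, and fitted bidirectionally versus DMSO.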

Read-out in experiment [3]: Phosphatase and tensin (PTEN), PTEN (gene 5728)
Put plainly: LTEA_HepaRG_PTEN: Life Technologies and Expression Analysis (LTEA) Assay for Phosphatase and tensin (PTEN) using HepaRG (AID 2283523). In a few lines:
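Read-out is PTEN transcript level by multiplexed TaqMan qRT-PCR after 48 h chemical treatment of human HepaRG cultures in serum-free induction medium. Concentrations spanned 100 uM downward in half-log steps, 0.5% DMSO throughout; activity fitted in both directions against vehicle.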

Read-out in experiment [4]: Pyruvate Dehydrogenase Kinase 4 (PDK4), PDK4 (gene 5166)
As to the kind of experiment: LTEA_HepaRG_PDK4: Life Technologies and Expression Analysis (LTEA) Assay for Pyruvate Dehydrogenase Kinase 4 (PDK4) using HepaRG (AID 2283525). In a few lines:
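In this multiplexed human HepaRG expression assay, cells are treated 48 h with test chemicals across an eight-point range starting at 100 uM. PDK4 mRNA changes, normalized to ACTB/GAPDH/POLR2A, are fitted in both directions relative to vehicle.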

Read-out in experiment [5]: NAD(P)H dehydrogenase [quinone] 1 (NQO1), NQO1 (gene 1728)
Put plainly: LTEA_HepaRG_NQO1: Life Technologies and Expression Analysis (LTEA) Assay for NAD(P)H dehydrogenase [quinone] 1 (NQO1) using HepaRG (AID 2283526). In a few lines:
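Differentiated human HepaRG cells in serum-free induction medium, dosed in duplicate for 48 h at 8 half-log concentrations up to 100 uM in 0.5% DMSO. NQO1 mRNA by qRT-PCR normalized to ACTB, GAPDH, POLR2A; bidirectional fit versus DMSO baseline.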

Read-out in experiment [6]: succinate dehydrogenase complex iron sulfur subunit B (SDHB), SDHB (gene 6390)
Put plainly: LTEA_HepaRG_SDHB: Life Technologies and Expression Analysis (LTEA) Assay for succinate dehydrogenase complex iron sulfur subunit B (SDHB) using HepaRG (AID 2283528). In a few lines: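 A human HepaRG culture in serum-free induction medium received test chemicals for 48 h over an eight-point range capped at 100 uM. SDHB expression change was quantified by qRT-PCR.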

Read-out in experiment [7]: Signal transducer and activator of transcription 3 (Homo sapiens) (UniProt P40763)
Put plainly: LTEA_HepaRG_STAT3: Life Technologies and Expression Analysis (LTEA) Assay for Signal transducer and activator of transcription (STAT3) using HepaRG (AID 2283529). In a few lines:
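Read-out is STAT3 mRNA level by qRT-PCR, normalized to three housekeeping genes, in human HepaRG liver cells treated for 48 h. Concentrations ran from 100 uM downward in half-log steps; curves were fitted for gain or loss relative to 0.5% DMSO.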

Read-out in experiment [8]: solute carrier (SLCO1B1), SLCO1B1 (gene 10599)
Put plainly: LTEA_HepaRG_SLCO1B1: Life Technologies and Expression Analysis (LTEA) Assay for solute carrier (SLCO1B1) using HepaRG (AID 2283530). In a few lines: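 Human HepaRG cultures treated for 48 h with an eight-concentration half-log series topping at 100 uM; SLCO1B1 measured by qRT-PCR and fitted bidirectionally relative to DMSO.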

Read-out in experiment [9]: sulfotransferase 2A1 (SULT2A1), SULT2A1 (gene 6822)
Put plainly: LTEA_HepaRG_SULT2A1: Life Technologies and Expression Analysis (LTEA) Assay for sulfotransferase 2A1 (SULT2A1) using HepaRG (AID 2283531). In a few lines:
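Gene-expression endpoint in a human liver cell line: SULT2A1 mRNA change after 48 h chemical treatment, curves fitted in both directions relative to 0.5% DMSO vehicle. Concentrations spanned eight half-log steps from 100 uM.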

Read-out in experiment [10]: Transforming Growth Factor (TGFA), TGFA (gene 7039)
As to the kind of experiment: LTEA_HepaRG_TGFA: Life Technologies and Expression Analysis (LTEA) Assay for Transforming Growth Factor (TGFA) using HepaRG (AID 2283532). Put shortly:
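HepaRG (human liver line), 48 h exposure, 8 conc. half-log down from 100 uM, 0.5% DMSO vehicle, duplicates; serum-free induction medium. TGFA mRNA by TaqMan qRT-PCR, ACTB/GAPDH/POLR2A normalization; gain/loss fit vs DMSO.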

Read-out in experiment [11]: Transforming Growth Factor (TGFB1), TGFB1 (gene 7040)
As to the kind of experiment: LTEA_HepaRG_TGFB1: Life Technologies and Expression Analysis (LTEA) Assay for Transforming Growth Factor (TGFB1) Transporter using HepaRG (AID 2283533). Put shortly:
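Eight-point concentration-response (max 100 uM, half-log) in HepaRG under serum-free induction conditions, 48 h. TGFB1 mRNA by qRT-PCR, housekeeping-normalized.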

Read-out in experiment [12]: TIMP1, TIMP1 (gene 7076)
Put plainly: LTEA_HepaRG_TIMP1: Life Technologies and Expression Analysis (LTEA) Assay for TIMP1 using HepaRG (AID 2283534).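 As to outcome: TaqMan qRT-PCR signal normalized to ACTB GAPDH and POLR2A housekeeping genes.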 In a few lines: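 TIMP1 induction or repression in HepaRG cells after 48 h chemical exposure (eight concentrations, highest 100 uM), assessed by normalized qRT-PCR with bidirectional fitting to DMSO controls.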

Read-out in experiment [13]: Tumor necrosis factor receptor 1 (TNFRSF1A), TNFRSF1A (gene 7132)
As to the kind of experiment: LTEA_HepaRG_TNFRSF1A: Life Technologies and Expression Analysis (LTEA) Assay for Tumor necrosis factor receptor 1 (TNFRSF1A) using HepaRG (AID 2283535). Put shortly: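 Assay uses 48 h chemical treatment of differentiated HepaRG monolayers, tested in duplicate at eight concentrations from 100 uM downward in 0.5% DMSO. mRNA is normalized to ACTB, GAPDH and POLR2A, with induction or suppression fitted relative to vehicle.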

Read-out in experiment [14]: Thyroid Hormone Responsive (THRSP), THRSP (gene 7069)
Put plainly: LTEA_HepaRG_THRSP: Life Technologies and Expression Analysis (LTEA) Assay for Thyroid Hormone Responsive (THRSP) using HepaRG (AID 2283536). In a few lines:
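mRNA induction or loss relative to 0.5% DMSO vehicle was fitted bidirectionally across an eight-point curve whose highest exposure was 100 uM. Human HepaRG liver cells received chemicals in duplicate over 48 h before RNA extraction.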

Read-out in experiment [15]: Cellular tumor antigen p53 (Homo sapiens) (UniProt P04637)
As to the kind of experiment: LTEA_HepaRG_TP53: Life Technologies and Expression Analysis (LTEA) Assay for Tumor Protein P53 (TP53) using HepaRG (AID 2283537). Put shortly: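 Gain or loss of TP53 mRNA signal is scored relative to 0.5% DMSO after 48 h chemical treatment of HepaRG liver cells, tested in duplicate at eight half-log concentrations up to 100 uM.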

Read-out in experiment [16]: UDP glucuronosyltransferase (UGT1A1), UGT1A1 (gene 54658)
Put plainly: LTEA_HepaRG_UGT1A1: Life Technologies and Expression Analysis (LTEA) Assay for UDP glucuronosyltransferase (UGT1A1) using HepaRG (AID 2283538). Put shortly: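 HepaRG cells, 0.5% DMSO vehicle, 48 h exposure in serum-free induction medium to 8-point half-log series topping at 100 uM, in duplicate. UGT1A1 mRNA by Fluidigm qRT-PCR, normalized to ACTB/GAPDH/POLR2A; bidirectional fit versus DMSO.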

Read-out in experiment [17]: solute carrier (SLC22A1), SLC22A1 (gene 6580)
Put plainly: LTEA_HepaRG_SLC22A1: Life Technologies and Expression Analysis (LTEA) Assay for solute carrier (SLC22A1) using HepaRG (AID 2283524). In a few lines:
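HepaRG (human liver line), 48 h dosing in serum-free induction medium; 8 conc., half-log down from 100 uM, 0.5% DMSO vehicle, duplicates. Endpoint: SLC22A1 mRNA, qRT-PCR, housekeeping-normalized; gain/loss fit vs DMSO.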

Read-out in experiment [18]: Nuclear factor erythroid 2-related factor 2 (Homo sapiens) (UniProt Q16236)
As to the kind of experiment: LTEA_HepaRG_NFE2L2: Life Technologies and Expression Analysis (LTEA) Assay for Nuclear factor erythroid 2-related factor 2 (NFE2L2) Transcription Factor using HepaRG (AID 2283527).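 Also: TaqMan qRT-PCR transcript level normalised to ACTB GAPDH and POLR2A housekeeping genes.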 In a few lines:
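Transcript level of NFE2L2 is the read-out, measured by microfluidic TaqMan qRT-PCR and normalized to three housekeeping genes. Human HepaRG cultures received test chemical for 48 h at up to 100 uM in half-log steps. Gain or loss of signal is fitted relative to 0.5% DMSO.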

Sequence of Signal transducer and activator of transcription 3 (Homo sapiens) (P40763 whole entry, looked up): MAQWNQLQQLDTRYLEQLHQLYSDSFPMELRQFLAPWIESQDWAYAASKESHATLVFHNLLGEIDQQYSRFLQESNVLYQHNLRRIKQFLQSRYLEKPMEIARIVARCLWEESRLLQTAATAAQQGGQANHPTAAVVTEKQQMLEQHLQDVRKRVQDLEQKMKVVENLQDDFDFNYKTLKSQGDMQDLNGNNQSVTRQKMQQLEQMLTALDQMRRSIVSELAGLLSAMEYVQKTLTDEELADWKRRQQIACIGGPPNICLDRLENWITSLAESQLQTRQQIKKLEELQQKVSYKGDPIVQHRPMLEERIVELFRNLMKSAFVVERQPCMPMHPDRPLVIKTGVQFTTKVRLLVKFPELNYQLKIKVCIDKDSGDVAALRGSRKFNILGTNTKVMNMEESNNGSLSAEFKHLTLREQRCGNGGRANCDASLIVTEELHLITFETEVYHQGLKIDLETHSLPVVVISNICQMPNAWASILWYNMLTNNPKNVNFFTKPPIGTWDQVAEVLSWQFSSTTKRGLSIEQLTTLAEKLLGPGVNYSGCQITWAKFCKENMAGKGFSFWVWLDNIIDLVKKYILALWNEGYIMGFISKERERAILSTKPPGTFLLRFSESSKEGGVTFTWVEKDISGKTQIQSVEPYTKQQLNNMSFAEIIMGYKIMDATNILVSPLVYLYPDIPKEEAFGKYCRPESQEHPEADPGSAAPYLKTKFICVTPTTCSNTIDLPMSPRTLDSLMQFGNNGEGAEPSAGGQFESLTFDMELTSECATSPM
Sequence of Cellular tumor antigen p53 (Homo sapiens) (P04637 whole entry, looked up): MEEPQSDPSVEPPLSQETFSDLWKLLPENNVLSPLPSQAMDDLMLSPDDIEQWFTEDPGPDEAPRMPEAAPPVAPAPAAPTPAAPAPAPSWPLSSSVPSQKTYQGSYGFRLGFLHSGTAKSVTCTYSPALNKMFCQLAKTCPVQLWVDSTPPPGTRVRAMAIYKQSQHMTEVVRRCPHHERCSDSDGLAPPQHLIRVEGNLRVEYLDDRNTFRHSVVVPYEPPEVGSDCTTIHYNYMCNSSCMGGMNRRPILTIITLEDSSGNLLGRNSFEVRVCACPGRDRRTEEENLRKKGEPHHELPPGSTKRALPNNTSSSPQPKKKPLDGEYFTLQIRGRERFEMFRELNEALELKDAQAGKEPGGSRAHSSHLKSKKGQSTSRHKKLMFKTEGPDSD
Sequence of Nuclear factor erythroid 2-related factor 2 (Homo sapiens) (Q16236 whole entry, looked up): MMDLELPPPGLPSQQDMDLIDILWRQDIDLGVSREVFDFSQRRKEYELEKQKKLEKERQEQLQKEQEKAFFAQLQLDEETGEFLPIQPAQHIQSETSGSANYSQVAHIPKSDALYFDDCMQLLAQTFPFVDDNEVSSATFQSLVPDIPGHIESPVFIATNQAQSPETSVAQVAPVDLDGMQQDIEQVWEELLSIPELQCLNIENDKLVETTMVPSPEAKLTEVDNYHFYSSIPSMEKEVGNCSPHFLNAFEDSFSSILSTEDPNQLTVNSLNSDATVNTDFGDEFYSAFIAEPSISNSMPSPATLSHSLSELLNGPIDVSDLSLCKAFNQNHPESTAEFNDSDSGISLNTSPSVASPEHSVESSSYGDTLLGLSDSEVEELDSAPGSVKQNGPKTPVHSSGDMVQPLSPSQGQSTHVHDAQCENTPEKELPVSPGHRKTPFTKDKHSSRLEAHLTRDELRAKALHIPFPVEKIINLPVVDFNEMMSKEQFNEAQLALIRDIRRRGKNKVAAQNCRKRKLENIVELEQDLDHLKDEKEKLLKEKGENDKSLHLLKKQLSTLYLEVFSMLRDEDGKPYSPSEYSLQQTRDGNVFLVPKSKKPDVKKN

For orientation: AC50 means the concentration giving half of the maximal activity seen. `CC1(C)C(C=C(Cl)Cl)C1C(=O)OCc1cccc(Oc2ccccc2)c1` (stereo not drawn): the molecule was classed as inactive in experiment [1], in experiment [2], in experiment [3], in experiment [4], in experiment [5] and in experiment [6]. Also, the molecule was called inactive in experiment [7], in [8], in experiment [9], in experiment [10], in experiment [11] and in [12]. Moreover, the result in [13], in experiment [14] and in experiment [15] was inactive. In addition, in experiment [16], the AC50 was 14.6 µM (active).
Regarding `C#CCOC(=O)[C@@H](C)Oc1ccc(Oc2ncc(Cl)cc2F)cc1`, the molecule was classed as inactive in [1], in [2], in experiment [3], in experiment [5], in experiment [6] and in experiment [7]. Further, the result in experiment [8], in experiment [9], in experiment [10], in experiment [11], in experiment [12] and in experiment [13] was inactive. Also, the molecule was classed as inactive in [14] and in [15]. The results for the AC50 in experiment [4] and in [16] were 50 µM (active) and 20.2 µM (active), respectively.
As to `Oc1ccc(C(c2ccc(O)cc2)C(Cl)(Cl)Cl)cc1`, the half-maximal activity concentration (AC50) in [1] was 74.8 µM (active); in experiment [2], 82.3 µM (active); in [3], 76.9 µM (active); in [5], 82.7 µM (active); in [6], 80.6 µM (active); in experiment [7], 76.8 µM (active). The AC50 in experiment [9] was 84.3 µM (active); in experiment [10] it was 80.7 µM (active); in experiment [11], 87.1 µM (active); in experiment [12], 79.2 µM (active); in [13], 87.3 µM (active); in experiment [15] it was 90.4 µM (active). Moreover, the AC50 in experiment [16] was 88.5 µM (active). Besides, the molecule was called inactive in experiment [4], in experiment [8] and in experiment [14].
On to `CC(=O)S[C@@H]1CC2=CC(=O)CC[C@]2(C)[C@H]2CC[C@@]3(C)[C@@H](CC[C@@]34CCC(=O)O4)[C@H]12`, for which the molecule was called inactive in experiment [1], in [2], in experiment [3], in experiment [5], in experiment [6] and in experiment [7]. Besides, the call in [10], in experiment [11], in experiment [12], in [13] and in experiment [15] was inactive. Further, the AC50 was 50 µM (active) in experiment [4]; 50.4 µM (active) in experiment [8]; 50 µM (active) in experiment [9]; 36.5 µM (active) in experiment [14]; 72.2 µM (active) in [16].
As to `CCOC(=O)c1ccc(O)cc1`, the result in experiment [1], in experiment [2], in [3], in [4], in [5] and in experiment [6] was inactive. In addition, the molecule was classed as inactive in experiment [7], in [8], in experiment [9], in experiment [10], in experiment [11] and in experiment [12]. In addition, the molecule was called inactive in [13], in experiment [14], in experiment [15] and in experiment [16].
`O=C(O)c1ccccc1`: the molecule was classed as inactive in experiment [1], in [2], in [3], in experiment [4], in [5] and in experiment [6]. Moreover, the result in [7], in experiment [8], in experiment [9], in [10], in experiment [11] and in experiment [12] was inactive. In addition, the molecule was called inactive in experiment [13], in experiment [14], in experiment [15] and in [16].
`CCN(CC)C(=O)c1cccc(C)c1`: the outcome in [1], in experiment [2], in experiment [3], in experiment [17], in experiment [4] and in experiment [5] was inactive. For the same molecule, the result in [18], in experiment [6], in [8], in experiment [9], in experiment [10] and in experiment [11] was inactive. Besides, the call in [12], in [13] and in experiment [14] was inactive. Besides, the AC50 in experiment [7] was 4.39 µM (active); in [16], 16.5 µM (active).
